TRPM1 prom inh: reduces MITF-dependent TRPM1 promoter luciferase signal. SK-MEL-5 TRPM1 promoter luciferase, 24 h. inhibition, % at 12.5 µM. 0.83% of 330,000 active;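 active = mean inhibition across replicates of 60% or more, whatever share of single replicates reaches that level; inconclusive = some that reach 60%, reason not given; inactive = mean inhibition across replicates below 60%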
LGR2 inh: Drosophila LGR2 receptor signaling inhibition | HEK293 LGR2, CRE-luciferase, bursicon-stimulated, 4 h | inhibition, % at 9.99 µM | 0.35% of 380,000 active | AID 720647;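 active = drop in luminescence signal, shown as inhibition above about 50% in the replicate tests, limit read from the data, passing the limit was not always enough; inconclusive = probably only some replicates passing the limit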;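 note: agonist challenge used bursicon conditioned medium at about half maximal strength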
Shn3 3UTR inh: reduces Shn3 3'UTR luciferase signal in osteoblasts | inhibition, % at 12.5 µM | AID 588674 | 0.52% of 360,000 active | Clone20 osteoblast Shn3 3'UTR firefly luciferase, 24 h;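 active = mean inhibition of at least 75% with every replicate also reaching 75%; inconclusive = mean inhibition at least 75% but some replicate below; inactive = mean inhibition below 75%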;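 note: 0% = median of neutral control wells and 100% = pilot-screen positive control compound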
PAX8 reporter: inhibitors of PAX8 transcriptional activity in RMG-I cells | 1.2% of 360,000 active | inhibition, % at 12.6 µM | RMG-I TPO-luciferase reporter, SteadyGlo, 24 h;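 active = mean replicate inhibition at least 60% with every replicate also reaching 60%; inconclusive = only one of the two criteria is met; inactive = mean below 60% and not all replicates reaching 60%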;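 note: luciferase light reporting Pax8 driven TPO promoter activity; plate controls were median of neutral control wells for no effect and mitoxantrone controls for full effect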
EBV LMP1 NFkB: inhibitors of Epstein-Barr LMP1-induced NF-kappaB reporter | AID 504558 | inhibition, % at 12.5 µM | 0.69% of 350,000 active | LMP1-induced NF-kappaB luciferase reporter cells, luminescence; in the data active = inhibition above about 41%; inconclusive = no clear call, values can overlap the other calls;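 note: 0% = neutral control wells and 100% = reference inhibitor control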
EWS-Fli block: inhibitors of EWS/Fli oncoprotein transcriptional activity; A673 NR0B1-luciferase reporter, viability-normalised; inhibition, % at 12.6 µM; 0.67% of 350,000 active; AID 651661;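 active = mean inhibition of at least 50% after viability correction, with every replicate also passing that limit; inconclusive = mean reaches 50% but only one of two replicates passes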;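 note: firefly luciferase signal divided by Alamar Blue viability fluorescence both relative to DMSO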
* hit, by the source's call; ? = inconclusive; nt = no result given. The list is not random: actives were taken first. Their share in the collection is about 2.2%.

SMILES | TRPM1 prom inh | LGR2 inh | Shn3 3UTR inh | PAX8 reporter | EBV LMP1 NFkB | EWS-Fli block
Cc1ccccc1S(=O)(=O)N1[C@@H]2CNC[C@H]1C2c1ccc(-c2ccncc2)cc1 (some centres not stated) | nt | 16 | nt | 6 | nt | 8
CS(=O)(=O)N1CCN(c2ccc(NC(=O)c3cc4ccccc4o3)cc2)CC1 | -33 | -23 | -21 | -32 | -20 | -51
CCc1c(C)nc2ncnn2c1NCCc1ccc(OC)c(OC)c1 | 12 | 0 | 56 | nt | 8 | 6
O=C(NC1CCCCC1)C(c1ccc(F)cc1)N(CCc1ccccc1)C(=O)CN1C(=O)c2ccccc2S1(=O)=O (configuration not stated) | 64* | nt | 23 | 8 | -24 | 13
CCSc1nc2ccccc2n1C(=O)/C=C\c1ccc(OC)c(OC)c1 | 69* | nt | -15 | 70* | 68* | nt
COc1cccc(NC(=O)N(C)C[C@H]2Oc3cc(-c4ccccc4F)ccc3S(=O)(=O)N([C@@H](C)CO)C[C@H]2C)c1 | nt | nt | nt | nt | nt | 8
CC(C)c1ccc(-c2nc3ccccc3s2)cc1 | 92* | 100* | 88* | 88* | 70* | 89*
C[C@H](CO)N1C[C@H](C)[C@H](CN(C)S(=O)(=O)c2ccc(Cl)cc2)Oc2c(NC(=O)Nc3ccc(F)cc3)cccc2C1=O | nt | nt | nt | 91* | nt | 2
CCCCN1C2CCCC1CC(NC(=O)C1CCCCC1)C2 (configuration not stated) | 4 | nt | 1 | -17 | 51* | nt
C[C@@H]1CN([C@H](C)CO)C(=O)CCCn2nncc2CO[C@@H]1CN(C)Cc1ccncc1 | nt | 28 | nt | 0 | nt | -7
CSc1nc(Cl)c(C#N)c(-c2ccc(C)cc2)n1 | -1 | 7 | -2 | nt | -1 | 0
Cn1cnc(CCNC(=O)C[C@@H]2CC[C@H]3[C@@H](COC[C@@H](O)CN3C(=O)Nc3ccc(F)cc3)O2)c1 | nt | 9 | nt | -8 | nt | -2
O=C(N/N=C/c1cc(Br)ccc1O)c1ccccc1Cl | 51 | 2 | 42 | 13 | 51* | 12
CCOc1ccc(C(=O)N/N=C(/C)C2C(=O)c3ccccc3C2=O)cc1 | -11 | 1 | 7 | -32 | 3 | 5
O=C(C[C@H]1CC[C@H]2[C@@H](COC[C@@H](O)CN2S(=O)(=O)c2ccc(Oc3ccccc3)cc2)O1)NC1CCC1 | nt | -6 | nt | nt | nt | nt
Cc1ccc(S(=O)(=O)N(C)C[C@H]2Oc3cc(C#Cc4ccccc4)ccc3S(=O)(=O)N([C@@H](C)CO)C[C@H]2C)cc1 | nt | 0 | nt | 20 | nt | -9
Cc1noc(C)c1S(=O)(=O)N(C)C[C@H]1Oc2ccc(NC(=O)CCCCCC(=O)Nc3ccccc3N)cc2CC(=O)N([C@@H](C)CO)C[C@@H]1C | nt | 21 | nt | -15 | nt | -4
Cc1cccnc1CN1CCN(C(=O)c2cc(COc3ccc4ncccc4c3)on2)CC1 | 9 | 11 | 88* | 1 | 23 | 4
NNC(=O)c1cc(-c2cccs2)nc2ccccc12 | 0 | 4 | -1 | 12 | 2 | 1
Cc1c(N/N=C(\C#N)C(=O)c2ccccc2)c(=O)n(-c2ccccc2)n1C | 31 | -2 | 89* | 40 | 26 | 18
CC(C)c1nnc(NC(=O)c2ccc3c(c2)OCO3)s1 | -2 | 74* | -23 | 28 | 30 | ?
O=C(/C=C/c1ccc(O)cc1)c1ccc(NC2=C(N3CCCCC3)C(=O)c3ccccc3C2=O)cc1 | 26 | -36 | -15 | nt | 43* | -17
Cc1cc(O)c(C(C)C)cc1NC(=O)c1ccccc1Cl | 4 | nt | -2 | 70* | -1 | -12
CN(C)CCn1c2ccccc2c2nc3ccc([N+](=O)[O-])cc3cc21 | nt | -6 | 1 | 76* | nt | -20
COc1ccc(S(=O)(=O)N2C[C@@H](O)COC[C@@H]3O[C@H](CC(=O)NCCN4CCCCC4)CC[C@H]32)cc1 | nt | 5 | nt | nt | nt | nt
SMILES | TRPM1 prom inh | LGR2 inh | Shn3 3UTR inh | PAX8 reporter | EBV LMP1 NFkB | EWS-Fli block
O=C(c1cccnc1)N1CC[C@@H]2[C@H]1c1cc(-c3cccc(F)c3)ccc1N[C@@H]2CO | nt | -9 | nt | 3 | nt | -2
C#CCOCCOCCOCCNc1nc(N2CCN(C(=O)CCCCCCCCCCNC(=O)[C@@H](CCSC)n3cc(CCO)nn3)CC2)nc(N2CCN(C(=O)CCCCCCCCCCNC(=O)[C@H]([C@@H](C)CC)n3cc(CCCCN=C(N)N)nn3)CC2)n1 | 63* | nt | 46 | nt | 1 | nt
NC1=NC(=O)/C(=C/c2ccc(Br)cc2)S1 | 1 | -4 | -21 | -1 | 74* | -23
Cc1ccc(CCNC(=O)C2CC(c3cc(C(F)(F)F)cc(C(F)(F)F)c3)=NO2)cc1 (configuration not stated) | 18 | 4 | -1 | -17 | -7 | -2
CCc1nc(SCC(=O)c2ccc3c(c2)OCCO3)c2ccccc2n1 | -1 | nt | -34 | -29 | 41* | nt
O=C1C(C=Nc2ccccc2O)=C(O)c2ccccc21 | -16 | 65* | -35 | nt | -5 | -66
CC(C)=CCC/C(C)=C/CNC(=O)C[C@H]1C[C@H](C(=O)N2CCCCC2)[C@@]2(C)c3[nH]c4cc(CCC(=O)N(C)C)ccc4c3CCN2C1=O | 34 | nt | 76 | nt | 1 | nt
O=C(O)Cc1ccc(NC(=O)c2ccc(NC(=O)c3ccco3)cc2)cc1 | -5 | nt | 0 | nt | 5 | nt
O=C1C(Nc2ccccc2)=C(N2CCCCC2)C(=O)c2ccccc21 | 75* | nt | 6 | nt | 5 | nt
N=c1n(Cc2ccccc2)c2ccccc2n1CC(O)COc1ccc(Cl)cc1Cl (configuration not stated) | 98* | 101* | 92* | 93* | -13 | 62*
CO[C@@H]1CN(C)C(=O)c2ccc(NC(C)=O)cc2OC[C@H](C)N(C(=O)CN(C)C)C[C@H]1C | nt | -6 | nt | -7 | nt | 8
CCCN1[C@@H]2Cn3c(ccc(-c4ccc(F)cc4)c3=O)[C@H]1[C@@H](C(=O)NCCc1cn(C)cn1)[C@@H]2CO | nt | -3 | nt | -11 | nt | 7
CO[C@H]1CN(C)C(=O)c2ccc(NC(C)=O)cc2OC[C@@H](C)N(C(=O)c2ccccn2)C[C@H]1C | nt | 14 | nt | -20 | nt | 1
CCCCCCCC/C=C\CCCCCCCC(=O)NCCc1ccc(O)c(O)c1 | 40 | nt | 91* | 53 | -75 | 24
COCC(=O)N(C)C[C@@H]1Oc2cc(C#Cc3cccnc3)ccc2S(=O)(=O)N([C@@H](C)CO)C[C@H]1C | nt | 14 | nt | 0 | nt | 2
C[C@@H](NC(=O)C[C@@H]1C[C@H]2c3cc(NC(=O)CC4CC4)ccc3O[C@H]2[C@@H](CO)O1)c1ccccc1 | nt | 12 | nt | nt | nt | 3
C[C@@H]1CN([C@@H](C)CO)C(=O)Cc2cc(NC(=O)Cc3cn(C)c4ccccc34)ccc2O[C@@H]1CN(C)C(=O)Nc1ccc2c(c1)OCO2 | nt | 3 | nt | 6 | nt | -48
COc1ccc2c3c(n(C)c2c1)[C@@H](CO)N(Cc1ccncc1)CC31CN(C(=O)C2CCCC2)C1 | nt | 1 | nt | 17 | nt | 3

Screens (PubChem)
